The values that follow come from ChEMBL document CHEMBL1157539, “Thousands of chemical starting points for antimalarial lead identification” (Nature, 2010).

The structures appear in SMILES notation.

Assay type in all cases: functional
In assay [1] the test system is Plasmodium falciparum. Briefly: GSK_TCMDC: Inhibition of Plasmodium falciparum 3D7 in whole red blood cells, using parasite LDH activity as an index of growth. Test compounds present at 2uM.
The subject of assay [2] is Plasmodium falciparum. Briefly: GSK_TCMDC: Inhibition of Plasmodium falciparum Dd2 in whole red blood cells, using parasite LDH activity as an index of growth. Test compounds present at 2uM.
For a further assay, the system named is HepG2. Briefly: GSK_TCMDC: Percent inhibition of human HepG2 cell line. Test compounds present at 10uM.

By Inhibition is commonly meant the percentage by which the read-out fell short of the control. A high value points to a strong effect.

With `Cl.O=C(NCCCCN1CCC(c2ccc3c(c2O)CCCC3)CC1)c1ccc(NC(=O)c2ccc(Cl)cc2)cc1`, the Inhibition in the assay on Plasmodium falciparum [1] is given as 100%; in the assay with Plasmodium falciparum [2], 100%; with HepG2, 99%.
For the molecule `COc1ccc(-c2cccc(NC(=O)c3ccc(Cl)cc3)c2)cc1CN1CCNCC1.O=C(O)C(F)(F)F`, the results for the Inhibition in the assay on Plasmodium falciparum [1], in the assay with Plasmodium falciparum [2] and with HepG2 were 96%, 22% and 52%, respectively.
The corresponding values for `Cc1cc(NC(=O)c2ccco2)ccc1OC1CCN(Cc2ccc(F)cc2)CC1.O=C(O)C(F)(F)F` are 96%, 93% and 4%.
Take `COC(=O)C(C)(C)Cc1c(SC(C)(C)C)c2cc(C(C)C)ccc2n1Cc1ccc(Cl)cc1`: the values for the Inhibition in the assay on Plasmodium falciparum [1], in the assay with Plasmodium falciparum [2] and in the assay on HepG2 were 96%, 96% and 0%, respectively.
For the molecule `CCc1cn2c3c(cc(C(=O)N[C@@H](Cc4ccccc4)[C@H](O)CNCCOC)cc13)N(C)S(=O)(=O)CC2.O=CO`, the Inhibition in the assay with Plasmodium falciparum [1] came to 98%; with Plasmodium falciparum [2], 56%; in the assay on HepG2, 7%.
On the same counts, the results for `CC(C)Cc1cn(-c2nc(-c3nc4ccccc4[nH]3)cs2)c2cc(Cl)ccc12.Cl` are 99%, 68% and 9%.
On the same counts, the results for `C=CCOc1ccc(CNC2CCN(Cc3ccccc3)CC2)cc1Br.O=C(O)C(=O)O` are 92%, 8% and 9%.
On the same counts, the results for `Cc1cccc2nc(-c3cccc(-c4ccc(NC(=O)c5ccc(=O)[nH]n5)cc4)c3)[nH]c12` are 100%, 27% and 18%.
Consider `CC(NC(=O)c1cc(-c2ccccc2)nc2c1cnn2C(C)C)C1CC1` (stereo unspecified), for which the Inhibition is 100% in the assay on Plasmodium falciparum [1], 88% in the assay with Plasmodium falciparum [2] and 35% in the assay on HepG2.
The corresponding values for `CCCCc1ccc2ncc(C(=O)OCC)c(O)c2c1` are 95%, 96% and 3%.
The corresponding values for `Cc1cc(-c2ccc3c(c2)CCN(CCC2CCC(NC(=O)/C=C/c4ccc(F)cc4)CC2)CC3)on1.Cl` (stereo unspecified) are 98%, 47% and 29%.
As to `CC1CCN(C(=O)CSc2nc(-c3ccc(C(C)C)cc3)no2)CC1`, the Inhibition is recorded as 98% in the assay on Plasmodium falciparum [1], 84% in the assay with Plasmodium falciparum [2] and 0% in the assay with HepG2.
For the molecule `Cc1ccccc1C1CCN(C2CCC(NC(=O)/C=C/c3ccc(Cl)cc3)CC2)CC1` (stereo unspecified), the Inhibition with Plasmodium falciparum [1] is listed as 99%; in the assay with Plasmodium falciparum [2], 25%; in the assay with HepG2, 78%.
On to `CN(C)c1ccc(-c2csc(C(=O)NC3CCCCN(CCC(C)(C)C)C3)c2)cc1.O=C(O)C(F)(F)F` (stereo unspecified), for which the Inhibition in the assay with Plasmodium falciparum [1] is 91%; with Plasmodium falciparum [2], 68%; in the assay on HepG2, 10%.
On the same counts, the results for `O=C(/C=C/c1ccc(Cl)c(Cl)c1)N1CCC(CN2CCC(c3nc4ccccc4n3CCCO)CC2)CC1` are 96%, 0% and 60%.
As for `COC(=O)c1cccc(CNCc2ccc(-c3cccc(-c4nc5cccc(C)c5[nH]4)c3)cc2)c1.O=C(O)C(F)(F)F`, the Inhibition is listed as 100% with Plasmodium falciparum [1], 84% in the assay with Plasmodium falciparum [2] and 0% with HepG2.
On the same counts, the results for `FC(F)(F)c1ccc2[nH]ccc(=NN=Cc3ccc(Cl)cc3)c2c1` are 100%, 53% and 5%.
On to `Cl.OCCNc1nc(Nc2cccc(O)c2)nc2ccccc12`, for which the results for the Inhibition in the assay with Plasmodium falciparum [1], with Plasmodium falciparum [2] and in the assay on HepG2 were 96%, 55% and 3%, respectively.
On the same counts, the results for `CC(C)CNCc1cccc(-c2ccc(CN(CCCN3CCN(C)CC3)C(=O)/C=C/c3ccccc3)cc2)c1.O=C(O)C(F)(F)F` are 92%, 90% and 48%.
On the same counts, the results for `Cc1cc(OCCCN2CCN(CCN3CCOCC3)CC2)ccc1NC(=O)COc1ccc(Cl)cc1C(=O)c1cc(Cl)cc(C#N)c1` are 99%, 78% and 30%.
On the same counts, the results for `O=C(N1CCN(c2ccnc3cc4c(cc23)N(Cc2ccccc2)CC4)CC1)C(F)(F)F` are 100%, 100% and 8%.
As to `O=C(NC1CCC1)C1CCN(C(c2ccccc2)c2cc(F)cc(F)c2)CC1` (stereo unspecified), the results for the Inhibition in the assay with Plasmodium falciparum [1], in the assay on Plasmodium falciparum [2] and with HepG2 were 94%, 72% and 0%, respectively.
On the same counts, the results for `CC(C)(C)c1ccc2[nH]c(-c3ccc(C(=O)NCc4cccc(C(F)(F)F)c4)cc3)nc2c1` are 98%, 26% and 9%.
Take `N[C@@H](COc1cccc2c(-c3ccncc3)c(-c3cccc(NC(=O)Nc4ccccc4)c3)nn12)c1ccccc1`: the values for the Inhibition in the assay on Plasmodium falciparum [1], in the assay on Plasmodium falciparum [2] and in the assay with HepG2 were 100%, 71% and 9%, respectively.
On the same counts, the results for `C=CCc1ccccc1OCC(O)CN(C1CCCCC1)C1CCCCC1.Cl` (stereo unspecified) are 93%, 84% and 50%.
For the molecule `Cl.Nc1c2c(nc3cc(NC(=O)c4ccc([N+](=O)[O-])cc4)ccc13)CCCC2`, the results for the Inhibition in the assay with Plasmodium falciparum [1], in the assay with Plasmodium falciparum [2] and in the assay with HepG2 were 100%, 58% and 11%, respectively.
As to `O=c1cc(NCCCNCc2[nH]c3cc(Cl)ccc3c2Cl)[nH]c2ccccc12`, the Inhibition in the assay on Plasmodium falciparum [1] is reported as 91%; in the assay on Plasmodium falciparum [2] it was 1%; in the assay with HepG2, 5%.
The corresponding values for `COC(=O)c1cc(C(O)CNC(C)CCc2cccc(F)c2)ccc1O.Cl` (stereo unspecified) are 94%, 77% and 38%.
On the same counts, the results for `CNC(=O)c1nc(-c2ccccc2)[nH]c1NC(C)=O` are 100%, 0% and 0%.
Take `C=CCN1CCC(N(Cc2cccc(Oc3ccccc3)c2)C(=O)C(c2ccccc2)c2ccccc2)CC1`: the Inhibition is on record as 87% in the assay with Plasmodium falciparum [1], 79% with Plasmodium falciparum [2] and 7% in the assay with HepG2.
As for `O=C(/C=C/c1ccc(CNCCN2CCOCC2)cc1)NCCc1ccccc1`, the Inhibition stood at 94% with Plasmodium falciparum [1], 3% in the assay on Plasmodium falciparum [2] and 9% with HepG2.
The corresponding values for `Nc1nc(N)c2c(ccc3c2ccn3CCCC(F)(F)F)n1` are 97%, 34% and 66%.
On the same counts, the results for `COC(=O)c1sc(-c2ccc(Cl)cc2)cc1N(CCCN1CCC(N2CCCCC2)CC1)S(=O)(=O)c1ccc(C)cc1` are 100%, 86% and 25%.
On to `COc1cccc(C(=O)NC(NC(=S)Nc2ccc(OC)cc2[N+](=O)[O-])C(Cl)(Cl)Cl)c1` (stereo unspecified), for which the results for the Inhibition with Plasmodium falciparum [1], in the assay on Plasmodium falciparum [2] and with HepG2 were 99%, 49% and 9%, respectively.
The corresponding values for `CN1CCCC(CN2CCN(Cc3cccc(-c4cccc(-c5nc6ccccc6[nH]5)c4)c3)CC2)C1.O=C(O)C(F)(F)F` (stereo unspecified) are 100%, 99% and 45%.
On the same counts, the results for `Cc1nc2nc(N)nc(N)c2c(C)c1Cc1ccc(C(F)(F)F)cc1.Cl` are 96%, 22% and 57%.
On the same counts, the results for `CC(=NNC(=N)N)c1ccc2ccc3ccccc3c2c1.Cl` are 97%, 23% and 14%.
Regarding `Cc1cc(N[C@@H](Cc2ccccc2)C(=O)Nc2ccccc2)nc(NCCc2ccccn2)n1.O=C(O)C(F)(F)F`, the results for the Inhibition with Plasmodium falciparum [1], in the assay on Plasmodium falciparum [2] and with HepG2 were 97%, 50% and 0%, respectively.
For `O=C(C1CCN(C(c2ccccc2)c2ccc(Cl)c(Cl)c2)CC1)N1CC=CC1` (stereo unspecified), the Inhibition in the assay on Plasmodium falciparum [1] turned out to be 89%; with Plasmodium falciparum [2], 84%; in the assay with HepG2 it was 1%.
On the same counts, the results for `O=C(Nc1cccc(CN2CCN(Cc3ccc(O)cc3)CC2)c1)c1cc2ccccc2s1.O=C(O)C(F)(F)F` are 100%, 26% and 15%.
The corresponding values for `CC(=O)Nc1nc(C(=O)Nc2cccc(-c3ccc(-c4nc5cc(F)ccc5[nH]4)cc3)c2)cs1` are 100%, 32% and 54%.
With `Cc1ccc(NC(=O)Nc2ccc(Cl)cc2)cc1-c1cccc(C(=O)Nc2ccc(F)cc2)c1`, the Inhibition is listed as 96% in the assay with Plasmodium falciparum [1], 52% in the assay on Plasmodium falciparum [2] and 8% in the assay with HepG2.
The corresponding values for `CCCNc1ccc(-c2cc(C(N)=O)c3[nH]cc(C4CCN(S(=O)(=O)CC)CC4)c3c2)cn1.O=C(O)C(F)(F)F` are 99%, 42% and 6%.
Take `CC(=O)c1ccccc1OCCSc1nnc(Cc2cccs2)n1C1CCCCC1`: the Inhibition in the assay with Plasmodium falciparum [1] came out at 87%; in the assay with Plasmodium falciparum [2] it was 1%; in the assay with HepG2, 19%.
On the same counts, the results for `Cc1cc(N[C@@H](CC(C)C)C(=O)NCCCOC(C)C)nc(NCCc2ccc(F)cc2)n1.O=C(O)C(F)(F)F` are 87%, 19% and 5%.
The corresponding values for `COc1ccc(N2CCN(CCCCNC(=O)c3ccc(NC(=O)c4ccc(Cl)cc4)cc3)CC2)c(C)c1` are 100%, 51% and 42%.
The corresponding values for `CCN(CC)c1ccc(C=CC(=O)NCCN2CCC(N(C)C3CCCCC3C)CC2)cc1` (stereo unspecified) are 88%, 18% and 29%.
With `CC(=NNC(=N)N)c1ccc2c(c1)Cc1ccccc1-2.Cl`, the Inhibition in the assay on Plasmodium falciparum [1] is recorded as 100%; in the assay with Plasmodium falciparum [2], 10%; with HepG2, 44%.
Consider `O=c1cc(NCCCNCc2ccc(C(F)(F)F)cc2F)[nH]c2ccccc12`, for which the Inhibition amounted to 93% in the assay on Plasmodium falciparum [1], 48% in the assay on Plasmodium falciparum [2] and 1% in the assay on HepG2.
On the same counts, the results for `COc1ccc(CNCC(C)(C)c2nc(-c3ccc(Cl)c(O)c3)c(-c3ccncc3)[nH]2)cc1.Cl` are 100%, 99% and 76%.
In the case of `COc1ccc(C2C(C(=O)Nc3cc(Cl)c(OC)cc3OC)c3ccccc3C(=O)N2C)cc1` (stereo unspecified), the Inhibition was found to be 100% in the assay with Plasmodium falciparum [1], 98% in the assay on Plasmodium falciparum [2] and 14% in the assay with HepG2.
The corresponding values for `N#Cc1ccc(N2C[C@@H](OCc3ccccc3)C[C@H]2C(=O)NCCC(c2ccccc2)c2ccccc2)c2ccccc12` are 93%, 96% and 11%.
The corresponding values for `Cc1cccc2nc(-c3ccc(-c4ccc(CNCc5cnn(-c6ccccc6)n5)cc4)cc3)[nH]c12.O=C(O)C(F)(F)F` are 100%, 99% and 35%.
On the same counts, the results for `Br.Cc1ccccc1OCCCON1C(=N)N=C(N)NC1(C)C` are 95%, 97% and 66%.
Regarding `Cl.O=c1cc(NCCCCNCc2ccc(Br)c(Br)c2)[nH]c2ccccc12`, the values for the Inhibition in the assay on Plasmodium falciparum [1], with Plasmodium falciparum [2] and with HepG2 were 98%, 14% and 13%, respectively.
For `COc1ccc2c(CCNc3nc(SC)ncc3C(=O)NCCc3ccc(F)cc3)c[nH]c2c1.O=C(O)C(F)(F)F`, the values for the Inhibition in the assay on Plasmodium falciparum [1], with Plasmodium falciparum [2] and with HepG2 were 91%, 49% and 3%, respectively.
The corresponding values for `COc1ccc(NC(=O)Nc2ccc(-c3cccc(-c4nc5cccc(C)c5[nH]4)c3)cc2)cc1` are 100%, 75% and 33%.
Consider `O=C(O)c1ccc(-c2c[nH]c3ncc(-c4ccc(Cl)cc4)cc23)cc1`, for which the Inhibition in the assay with Plasmodium falciparum [1] was 97%; in the assay with Plasmodium falciparum [2], 99%; with HepG2, 39%.
Take `O=C(NCCCCN1CCC(c2nc3ccccc3s2)CC1)c1cc2ccccc2[nH]1`: the Inhibition came out at 86% in the assay on Plasmodium falciparum [1], 64% in the assay on Plasmodium falciparum [2] and 43% in the assay with HepG2.
In the case of `O=C(Nc1ccc(C(F)(F)F)cc1)NC1CCN(c2ccnc3cc(Cl)ccc23)C1.O=C(O)C(F)(F)F` (stereo unspecified), the values for the Inhibition in the assay with Plasmodium falciparum [1], in the assay on Plasmodium falciparum [2] and with HepG2 were 100%, 99% and 20%, respectively.
On the same counts, the results for `CCc1c(CCNCCCC(C)CCNCCc2ccc(OC)c(OC)c2CC)ccc(OC)c1OC.Cl` (stereo unspecified) are 100%, 27% and 99%.
The corresponding values for `CS(=O)(=O)N(CC(O)Cn1c2ccc(Cl)cc2c2cc(Cl)ccc21)c1ccccc1` (stereo unspecified) are 100%, 98% and 2%.
